PubChem BioAssay AID743060 (The Scripps Research Institute Molecular Screening Center, 2013)
Values joined by “and” are separate entries in the source; they are usually repeats but may differ in a detail not shown here. Identical values can stand only once.

Test: inhibitors of T. brucei MetRS aminoacylation, late-stage follow-up, biochemical, radioactivity, round 1 (AID 743060)
Conditions: purified enzyme, radiolabel aminoacylation, scintillation, 2 h; at 10 µM; stronger effect = higher value

Compound Oc1c(Cl)cc(Cl)cc1CNc1nc2ccccc2[nH]1 has an inhibition of 98.7%.
COc1ccccc1-n1c(SCC(=O)Nc2ccc(Cl)cc2)nc(O)c(Cc2ccccc2)c1=O gave an inhibition of 67%.
With COc1ccc(CCN(C(=O)c2cccc(F)c2)C2CC(=O)N(c3ccc(Br)cc3)C2=O)cc1 (stereo not given) the inhibition was -7.62%.
For Cn1c(CCNC(=O)c2ccc(Cl)cc2)nc2ccccc21, the inhibition was 3.39%.
Work on O=C(NNC(=O)c1ccc(-n2cncn2)c([N+](=O)[O-])c1)c1ccc(Cl)cc1 yielded an inhibition of 73%.
For Cc1cc2cc(C(=O)N3CCCC(c4nc5ccccc5[nH]4)C3)ccc2o1 (stereo not given), the inhibition was 78.2%.
CCO[C@@H]1OC(C(=O)NCc2nc3ccccc3[nH]2)=C[C@H](c2ccc(Br)cc2)[C@H]1CCCO showed an inhibition of 64%.
With Cc1[nH]c2ccc(Br)cc2c(=O)c1CN1CCCCCC1 the inhibition was 86.6%.
For O=C(NCc1nc2ccccc2[nH]1)C1=C[C@@H](c2csc3ccccc23)C[C@@H](OCCCCO)O1, the inhibition was 89.2%.
For Clc1ccc(-c2nnc(SCc3nc4ccccc4[nH]3)o2)c(Cl)c1, the inhibition was 97%.
With CCCCn1c(CCNC(=O)c2ccc(F)cc2)nc2ccccc21 the inhibition was 2.32%.
O=C(N/C(=C\c1cccnc1)c1nc2ccccc2[nH]1)c1cccc(Br)c1 gave an inhibition of 71.7%.
In the case of CC1Cc2ccccc2N1C(=O)Cn1cc(C(=O)C(=O)N2CCOCC2)c2ccccc21 (stereo not given), the inhibition is reported as -14.7%.
COc1ccccc1NC(=O)CSc1nnc2c(n1)[nH]c1ccc(C)cc12 showed an inhibition of 14.5%.
Compound COc1ccc(CNC(=O)CSc2nnc3c(n2)[nH]c2ccc(F)cc23)cc1 has an inhibition of 89.6%.
O=C(NCc1nc2ccccc2[nH]1)C1=C[C@H](c2ccc(Br)cc2)C[C@H](OCCCCO)O1 gave an inhibition of 94.3%.
For CCc1ccc2[nH]c3nc(SCC(=O)NCc4cccc(OC)c4)nnc3c2c1, the inhibition was 0.65%.
Work on COc1cccc(NC(=O)C2CC(=O)n3c(nc4ccccc43)N2)c1 (stereo not given) yielded an inhibition of 31.5%.
Work on COc1ccc(NC(=O)CSc2nnc3c4cc(C)ccc4n(C)c3n2)cc1 yielded an inhibition of -7.1%.
CCN(CC)C(=O)C(=O)c1cn(CC(=O)N2CCCc3ccccc32)c2ccccc12 showed an inhibition of -17.2%.
O=C(NCc1nc2ccccc2[nH]1)C1=C[C@@H](c2ccccc2)C[C@@H](OCc2ccc(CO)cc2)O1 gave an inhibition of 94.3%.
COc1ccccc1NS(=O)(=O)c1cccc(NC(=O)Nc2ccccc2)c1 showed an inhibition of 95.1%.
Compound O=C(NCc1nc2ccccc2[nH]1)C1=C[C@@H](c2ccc3c(c2)OCO3)C[C@@H](OCCCCO)O1 has an inhibition of 93.7%.
For O=C1CC(SCc2nc3ccccc3[nH]2)C(=O)N1c1cccc(Cl)c1 (stereo not given), the inhibition was 52.6%.
For CCN(CC)C(=O)C(=O)c1cn(CC(=O)Nc2ccccc2OC)c2ccccc12, the inhibition was -11.4%.
For O=C(NCc1nc2ccccc2[nH]1)C1=C[C@H](c2ccc(Br)cc2)C[C@H](OCc2ccc(CO)cc2)O1, the inhibition was 94.6%.
In the case of CC(C)OCCCN1CC(=O)N2C(c3cccc([N+](=O)[O-])c3)c3[nH]c4ccccc4c3C[C@H]2C1=O (stereo not given in full), the inhibition is reported as 93.1%.
Work on CCN(C(=O)Cn1cc(C(=O)C(=O)N2CCOCC2)c2ccccc21)c1ccccc1 yielded an inhibition of -23.7%.
O=C(CC(=O)Nc1cccc(Cl)c1)NN=Cc1ccccc1 gave an inhibition of 81.1%.
In the case of O=C(CN1CCSC1=NCc1ccccc1)c1ccc(Cl)c(Cl)c1, the inhibition is reported as 28%.
O=C1CC(N(CCc2ccccc2)C(=S)Nc2ccccc2)C(=O)N1c1ccc(Br)cc1 (stereo not given) gave an inhibition of 97.3%.
In the case of O=C(NCCc1nc2ccccc2[nH]1)c1ccc(Cl)c([N+](=O)[O-])c1, the inhibition is reported as 99.6%.
Compound CC(CC(=O)Nc1cccc(Br)c1)=NNC(=O)c1ccc(O)cc1O has an inhibition of 90.5%.
CC(C)(C)[C@@H]1C=C(C(=O)NCc2nc3ccccc3[nH]2)O[C@H](OCc2ccc(CO)cc2)C1 showed an inhibition of 84.8%.
With O=C(Cn1cc(C(=O)C2CC2)c2ccccc21)Nc1cccc(C(F)(F)F)c1 the inhibition was 31.3%.
In the case of CCCCCCCCCC1NC(C(=O)O)Cc2c1[nH]c1ccccc21 (stereo not given), the inhibition is reported as 93.2%.
With O=C(Cn1cc(C(=O)C(=O)N2CCOCC2)c2ccccc21)NCc1ccccc1 the inhibition was 16.7%.
O=C(Cn1cc(C(=O)C(=O)N2CCOCC2)c2ccccc21)Nc1cccc(C(F)(F)F)c1 gave an inhibition of 100%.
For O=C(Nc1ccc(F)c(Cl)c1)C1CC(=O)n2c(nc3ccccc32)N1 (stereo not given), the inhibition was 90.3% and 93.6%.
CC(=O)c1ccc(N2CCN(C(=O)CCCn3c(=O)[nH]c4ccc(Br)cc4c3=O)CC2)cc1 gave an inhibition of 97%.
O=C(CC=NOCc1ccc([N+](=O)[O-])cc1)Nc1ccc(Cl)cc1 gave an inhibition of 86.5%.
With O=C(CC=NOCc1ccc([N+](=O)[O-])cc1)Nc1ccc(Br)cc1 the inhibition was 84.7%.
COc1ccc(CCN(C(=S)Nc2ccccc2)C2CC(=O)N(c3ccc(Cl)cc3)C2=O)cc1 (stereo not given) gave an inhibition of 99.4%.
Work on Cc1cccc2[nH]c(C3CCCN(C(=O)c4cccc5cccnc45)C3)nc12 (stereo not given) yielded an inhibition of -4.34%.
In the case of O=C(C[C@H]1C(=O)N(Cc2ccccc2)C[C@@H]1c1ccc(Br)cc1)Nc1ccc(Br)cc1, the inhibition is reported as 94.4%.
With O=C(NCc1nc2ccccc2[nH]1)C1=C[C@@H](C2CC2)C[C@@H](OCc2ccc(CO)cc2)O1 the inhibition was 93.6%.
In the case of COc1ccc(OCC(O)CNC(=O)Nc2ccc(Cl)cc2)cc1 (stereo not given), the inhibition is reported as 61.9%.
In the case of COc1cccc(NC(=O)CSc2nnc3c(n2)[nH]c2ccc(C)cc23)c1, the inhibition is reported as 94.2%.
Compound CCC(=O)c1cn(CC(=O)Nc2cccc(C(F)(F)F)c2)c2ccccc12 has an inhibition of 4.46%.
With O=C(CSC1CC(=O)N(c2cccc(Cl)c2)C1=O)Nc1ccc(Br)cc1 (stereo not given) the inhibition was 79.9%.
For O=C1CC(NCCc2ccccc2)C(=O)N1c1ccc(Br)cc1 (stereo not given), the inhibition was -9%.
For O=C(NCc1nc2ccccc2[nH]1)C1=C[C@@H](c2ccc(Br)cc2)C[C@@H](OCc2ccc(CO)cc2)O1, the inhibition was 97.6%.
For CC(=O)c1c[nH]c(C(=O)NCc2cccc(C(F)(F)F)c2)c1, the inhibition was 92.7%.
In the case of COc1ccc(NC(=O)C2CC(=O)n3c(nc4ccccc43)N2)cc1 (stereo not given), the inhibition is reported as -13.4%.
In the case of CCc1ccc2c(c1)c1nnc(SCC(=O)Nc3ccc4c(c3)OCO4)nc1n2C, the inhibition is reported as -8.11%.
With O=C(Cn1cc(C(=O)C(=O)N2CCCC2)c2ccccc21)Nc1ccccc1 the inhibition was 9.2%.
For CN(Cc1cc(Cl)cc(Cl)c1)[C@H]1C[C@H]2c3[nH]c4ccccc4c3CCN2C(=O)[C@H]1CO, the inhibition was 101%.
CCN(CC)C(=O)C(=O)c1cn(CC(=O)Nc2cccc(OC)c2)c2ccccc12 gave an inhibition of 86.4%.
O=C(NCc1nc2ccccc2[nH]1)C1=C[C@H](c2ccc3c(c2)OCO3)C[C@H](OCCCCO)O1 showed an inhibition of 79.4%.
For COc1ccc2[nH]c3nc(SCC(=O)Nc4ccc5c(c4)OCO5)nnc3c2c1, the inhibition was 65.6%.
For COc1ccccc1NC(=O)Cn1cc(C(=O)C(=O)N2CCOCC2)c2ccccc21, the inhibition was -13.7%.
Work on CN(CC(=O)Nc1ccc(Cl)cc1)C(=O)c1ccc(-n2cncn2)c([N+](=O)[O-])c1 yielded an inhibition of 92.5%.
In the case of O=C(CSc1nnc2c(n1)[nH]c1ccc(Br)cc12)NCc1ccccc1, the inhibition is reported as 59.7%.
O=C(Cn1cc(C(=O)COc2ccccc2)c2ccccc21)Nc1cccc(C(F)(F)F)c1 showed an inhibition of -11.8%.
With Clc1ccc(OCCSCc2nc3ccccc3[nH]2)cc1 the inhibition was 44.8%.
In the case of CC(C)c1nc2ccc(C(=O)N(C)CCc3nc4ccc(F)cc4[nH]3)cc2o1, the inhibition is reported as -7.17%.
With CCO[C@H]1OC(C(=O)NCc2nc3ccccc3[nH]2)=C[C@@H](c2ccc(Br)cc2)[C@@H]1CCCO the inhibition was 81.6%.
In the case of Cc1cccc(NC(=O)C2CC(=O)n3c(nc4ccccc43)N2)c1 (stereo not given), the inhibition is reported as 8.95%.
With C[C@H](O)[C@@H]1C(=O)N2CCc3c([nH]c4ccccc34)[C@@H]2C[C@@H]1N(C)Cc1ccc2c(c1)OCO2 the inhibition was 80.4%.
In the case of Cc1cccc(C(=O)NCCc2nc3ccccc3n2CCOc2ccccc2)c1, the inhibition is reported as 0.31%.
